Screening results (PubChem BioAssay)
Sampled rows, rich in hits. Any-hit rate of the full collection: about 0.92%.
Luc counter: Counterscreen for Luciferase (Kinase-Glo TM) Inhibition; Potency, µM (top dose mostly 38.3 µM), inactives show top-dose activity change, negative = inhibition, usual class: inhibitors; Kinase-Glo luciferase, ATP luminescence, 8 min; 0.28% of 200,000 active; AID 1379, 2008; further: potency means the concentration at half of the fitted maximal effect; on the % scale 0 is the no-effect control and ±100 the full control effect; nearly all actives have a fitted effect of over 60% in size
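Recombinant Kinase-Glo luciferase, 10 uM ATP (linear range), luciferin; imidazole pH 7.2 / KCl / MgCl2 / Tween / BSA buffer; 8 min RT; luminescence.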
RXFP1 antagonist: qHTS Assay for Antagonists of the Relaxin Receptor RXFP1; Relaxin receptor 1 (Homo sapiens), Q9HBX9; HEK293-RXFP1, relaxin-stimulated cAMP HTRF, 30 min; stronger effect = lower value; activity change, negative = inhibition, % at 57.5 µM; 0.59% of 350,000 active; AID 1259400, 2018;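 active means activity change of -60% or lower, but not beyond a set lower limit; inconclusive means change between -60% and -40%, or beyond the set limit; inactive means change above -40%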; further: on the % scale 0 is the no-effect control and ±100 the full control effect
miR-21 act: qHTS Assay for Modulators of miRNAs and/orActivators of miR-21; HeLa miR-21 FLuc reporter, luciferase, 48 h; Potency, µM (doses to about 38.3 µM), for inactives: top-dose activity change, positive = activation, hits mostly activators; 340,000 tested, under 10 active;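 further: % of control where 0% means no effect; miR-21 action dims this reporter so a rising signal means less miR-21 action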
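Luminescence from a firefly luciferase reporter carrying a miR-21 binding site downstream, stably expressed under a CMV promoter in HeLa cells that make miR-21 endogenously, reports miRNA modulation after 48 h compound exposure up to approximately 40uM final.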
PKM2 activator: qHTS Assay for Activators of Human Muscle isoform 2 Pyruvate Kinase; purified PKM2, Kinase-Glo ATP luminescence, activation; response scale: 0% is enzyme alone, no compound; AID 1631, 2009; Pyruvate kinase PKM (Homo sapiens), P14618; 0.34% of 260,000 active; Potency, µM (highest dose often 57.5 µM), for inactives: at the top dose activation, actives largely listed as activators; further: potency means the concentration at half of the fitted maximal effect; on the % scale 0 is the no-effect control and ±100 the full control effect; nearly all actives have a fitted effect of over 55% in size
Target sequence (P14618 whole entry, looked up, canonical isoform): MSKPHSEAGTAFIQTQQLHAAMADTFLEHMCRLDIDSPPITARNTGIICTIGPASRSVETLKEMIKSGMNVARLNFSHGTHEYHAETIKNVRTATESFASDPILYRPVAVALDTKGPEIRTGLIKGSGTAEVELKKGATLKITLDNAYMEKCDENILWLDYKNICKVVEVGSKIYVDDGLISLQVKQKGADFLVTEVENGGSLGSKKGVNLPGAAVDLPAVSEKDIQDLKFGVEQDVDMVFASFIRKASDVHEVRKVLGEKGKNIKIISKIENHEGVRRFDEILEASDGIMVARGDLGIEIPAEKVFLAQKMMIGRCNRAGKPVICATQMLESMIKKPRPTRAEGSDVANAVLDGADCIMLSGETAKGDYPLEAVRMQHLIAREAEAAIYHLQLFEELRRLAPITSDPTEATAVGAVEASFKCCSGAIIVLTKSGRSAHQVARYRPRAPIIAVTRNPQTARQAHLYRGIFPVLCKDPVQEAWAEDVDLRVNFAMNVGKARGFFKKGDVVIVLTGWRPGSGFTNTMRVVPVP
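Purified hPK-M2 (>95%) run at intermediate activity with 0.1 mM ADP and 0.5 mM PEP in 50 mM imidazole pH 7.2, KCl, MgCl2; 1 h room temperature. ATP formed read by Kinase-Glo luminescence; normalized to uninhibited and no-enzyme controls.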
GALK inhibitor: qHTS Assay for Inhibitors of Human Galactokinase (GALK). Potency, µM (series often up to 57.5 µM), inactives show top-dose activity change, negative = inhibition, usual class: inhibitors. P51570. 0.007% of 270,000 active. AID 1868, 2009. Purified GALK, Kinase-Glo residual ATP luminescence; further: potency means the concentration at half of the fitted maximal effect; on the % scale 0 is the no-effect control and ±100 the full control effect
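ATP-depletion format; final 35 uM ATP, 100 uM D-galactose, 5 nM enzyme; pH 8.0 HEPES/Mg2+ buffer; 60 min RT; luminescence read 10 min after detection reagent.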
RXFP1 agonist: qHTS Assay for Agonists of the Relaxin Receptor RXFP1; HEK293T-RXFP1 cAMP TR-FRET, 30 min; response scale: percent of porcine relaxin response, buffer zero; Potency, µM (highest dose often 57.5 µM), inactives show top-dose activation, usual class: activators; 0.3% of 370,000 active; further: potency means the concentration at half of the fitted maximal effect; on the % scale 0 is the no-effect control and ±100 the full control effect; nearly all actives have a fitted effect of over 60% in size
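Agonist response is measured as cAMP accumulation in an RXFP1-transfected HEK293T line under PDE4 inhibition. Values are scaled between buffer-only and 29 nM porcine relaxin, and EC50s come from standard Hill equation fits.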
An asterisk follows results filed as active; ? = inconclusive; / = no result shown; [ ] = dose if it differs, or a comment. Unless noted, the call rests on the fitted dose curve; in most records, active means well fitted curve in the direction sought with a large enough effect; inconclusive means small, poorly fitted or top-dose-only effect, or another doubt; inactive means no such curve, though single readings can be large; an effect the other way counts as inactive or inconclusive.

SMILES	Luc counter	RXFP1 antagonist	miR-21 act	PKM2 activator	GALK inhibitor	RXFP1 agonist
CCCCCC#CC[C@@H](O)/C=C/C=C/C=C\[C@@H](O)CCCC(=O)O	-4%	/	/	/	/	/
CCC(/C=C1\Sc2ccc(OC)cc2N1CC)=C\c1sc2ccc(OC)cc2[n+]1CCCS(=O)(=O)[O-]	10µM*	-6	9%	-4%	14%	9%
CCOc1ccc(/C=N/NC(=O)c2ccccc2NC(=O)c2ccc(OC)cc2)cc1	?	-1	-24%	4%	2%	2%
COc1ccc(NC(=O)/C(Cl)=C(/Cl)S(=O)(=O)Cc2ccc(C)cc2)cn1	-5%	-71*	?	3%	0%	0%
Cc1nc(NCCO)c2nc(-c3ccccc3)n(CCCN(C)C)c2n1	2%	/	/	0%	/	/
COc1ccc(C(O)C2=CCCC2=O)cc1 (stereo not drawn)	-5%	/	/	/	/	/
COc1cccc(C2=C(C(C)=O)Sc3nncn3N2C(C)=O)c1	/	-18	19%	/	/	4%
CCOC(=O)c1c(-c2cccs2)csc1NC(=O)CSc1ncn[nH]1	0%	-28	11%	28µM*	0%	0%
CC(=O)c1sc(NC(=O)C(C)C)nc1C	-4%	8	-2%	-1%	-2%	8.9µM*
CCC1CN(C(=O)N2CCC(C(=O)NCCc3ccc(Cl)cc3)CC2)c2ccccc2O1 (stereo not drawn)	/	-36	3%	/	/	-1%
CC[n+]1c(/C=C/N(C)c2ccccc2)n(-c2ccccc2)c2ccc(-c3nc4ccccc4s3)cc21	/	-60*	?	8%	-5%	4%
Cc1snc(S(=O)(=O)/C(C#N)=N/Nc2cccc(C(F)(F)F)c2)c1C#N	1%	-4	-7%	8%	28µM*	0%
COc1cc(/C=N/NC(=O)c2ccncc2)ccc1OC(=O)c1cccc(Br)c1	/	-72*	4%	/	3%	-2%
COc1ccc2c(c1)O[C@@H](c1ccc3c(c1)OCO3)[C@H](OC(=O)Nc1ccc(OC(F)F)cc1)C2=O	0%	/	/	/	/	/
COc1ccc(-c2cn3ccccc3n2)cc1OC	11µM*	-13	-47%	-79%	9%	3%
CC(=O)C1=C(c2ccc(Cl)c(Cl)c2)N(C(C)=O)n2cnnc2S1	/	-83*	-6%	/	/	4%
CCN(c1ccccc1)S(=O)(=O)c1ccc(Cl)c(NC(=O)CSc2n[nH]c(N)n2)c1	6%	13	-2%	-2%	-2%	-1%
c1cc2c(cc1C1=NNC(=NC3CC3)SC1)OCCO2	2.2µM*	7	?	-73%	?	6%
Cc1ccc(C(=O)O/N=C(\N)c2nonc2N)cc1	11µM*	-7	-45%	-81%	10%	1%
Cn1c(=O)c2[nH]c(-c3ccccc3)c(O)c2n(C)c1=O	1%	-8	-3%	1.4µM*	-1%	0%
O=C(Nc1ccccc1)c1nnsc1S(=O)c1ccc(Cl)cc1 (stereo not drawn)	-2%	-105*	?	18%	3%	0%
c1csc(-c2nc3ccccc3[nH]2)c1	-15%	8	-38%	-19%	-3%	-2%
O=C(NCC(O)CO)c1c(I)c(C(=O)NCC(O)CO)c(I)c(N(CCO)C(=O)CO)c1I (stereo not drawn)	/	4	/	/	/	/
Cc1cc(/C=N/NC(N)=S)c(C)n1-c1ccc(Cl)c(Cl)c1	-2%	-105*	?	0%	0%	3%
CCOC(=O)C1(Cc2cccc(OC)c2)CCN(C/C=C/c2ccc(OC)cc2)CC1	/	-82*	7%	0%	0%	0%
SMILES	Luc counter	RXFP1 antagonist	miR-21 act	PKM2 activator	GALK inhibitor	RXFP1 agonist
Cc1cc(C)n(-c2nc3ccccc3nc2N2CCN(S(=O)(=O)c3ccc(F)c(C)c3)CC2)n1	5%	-9	-4%	10µM*	0%	1%
O=c1c(O)cc(C2Oc3cc(O)cc(O)c3CC2O)cc2c(C3Oc4cc(O)cc(O)c4CC3O)cc(O)c(O)c12 (stereo not drawn)	-11%	/	/	/	/	/
O=C(O)c1ccccc1NS(=O)(=O)c1cccc2ccccc12	-3%	/	/	/	/	/
N/C(=N\OC(=O)c1ccc(F)cc1)c1ccccc1	8.9µM*	-3	-40%	-53%	15%	1%
COc1cc(CC(=O)OCC(=O)Nc2ccc(S(=O)(=O)N3CCCC3)cc2)cc(OC)c1OC	-1%	3	5%	20µM*	3%	0%
Nc1ccc2c(c1)CN1C(=O)c3ccccc3C1=N2	/	-15	/	/	/	/
Cc1cc(C)n(-c2nc(SCCN(C)C)c3c4c(sc3n2)CCCC4)n1	-2%	-61*	26%	0%	-3%	4%
COc1ccc(-c2cc(C(=O)N/N=C/c3ccc(O)cc3)[nH]n2)cc1	-4%	/	/	/	/	/
O=C(O)c1cc(O)c2c(c1)[C@H]([C@H]1c3cc(C(=O)O)cc(O)c3C(=O)c3c(O[C@@H]4OC(CO)C(O)C(O)C4O)cccc31)c1cccc(O[C@@H]3OC(CO)C(O)C(O)C3O)c1C2=O (stereo partly drawn)	-20%	/	/	/	/	/
CCN(CC)S(=O)(=O)c1cccc(C(=O)Nc2sc3c(c2C#N)CCC(C)C3)c1 (stereo not drawn)	/	/	-10%	/	/	2%
O=C(NCCc1ccccc1Cl)c1ccc(Cn2c(=O)c3cccn3c3cccnc32)cc1	/	9	-15%	/	/	22µM*
COc1cccc(Cn2ncc3c4sc(Br)cc4n(C)c3c2=O)c1	/	/	/	/	/	3%
CC(=O)NC(=S)c1c(N)n(Cc2ccccc2)c(=O)n(C)c1=O	-5%	/	-4%	17%	1%	3%
CCN1C/C(=C/c2cccs2)c2nc3ccccc3c(C(=O)O)c2C1	/	3	-1%	-3%	5%	0%
CC(=O)c1ccc(Nc2ccc(-c3ccccc3F)nn2)cc1	-5%	4	-37%	-10%	0%	2%
COc1ccc(S(=O)(=O)N2CCCN(CC(=O)Nc3ccc(OC)c(Cl)c3)CC2)cc1	-1%	2	-2%	20µM*	-3%	5%
COCCNc1nc(C)nc2c1nc(-c1ccccc1)n2C1CCN(Cc2ccccc2)C1 (stereo not drawn)	3%	/	/	-3%	/	/
Oc1ccc2ccccc2c1CN1CCCC1	3%	-23	2%	-2%	7%	1%
COc1cc(/C=N\Nc2nc(-c3ccc(C)cc3)c(NC(C)=O)s2)ccc1O	/	11	-8%	18µM*	3%	-2%
COc1ccc2c3c([nH]c2c1)[C@H]1C[C@@H]2[C@@H](C[C@@H](O)[C@H](OC)[C@H]2C(=O)O)CN1CC3	-7%[7.66 µM]	/	/	/	/	/
